Source: PubChem (The Scripps Research Institute Molecular Screening Center)
The list is not random: actives were taken first. Their share in the collection is about 2.1%.
PME-1 Maybr inh: inhibitors of human PME-1 in Maybridge library | hit rate 0.5% among 16,000 | recombinant PME-1, FP-Rh probe fluorescence polarization | inhibition, % at 9 µM; in the data active means inhibition above about 30%
luminol inh ctr: counter-screen for Nox1 inhibitors: inhibitors of luminol chemiluminescence. HRP/luminol/H2O2 chemiluminescence counterscreen. inhibition, % at 6.7 µM. hit rate 0.4% among 16,000; further: reference of the scale not given here
NOTCH agonist: agonists of NOTCH signaling; NOTCH signaling luciferase reporter cells, luminescence; activation, % at 2.5 µM; hit rate 0.4% among 15,000; in the data active means activation above about 2.2%
Nox1 inh: inhibitors of human NADPH oxidase 1 (Nox1). Q9Y5S8. HT29 cells, luminol chemiluminescence ROS. inhibition, % at 6.7 µM. hit rate 0.81% among 16,000. AID 1792, 2009
Target sequence (Q9Y5S8 whole entry, looked up): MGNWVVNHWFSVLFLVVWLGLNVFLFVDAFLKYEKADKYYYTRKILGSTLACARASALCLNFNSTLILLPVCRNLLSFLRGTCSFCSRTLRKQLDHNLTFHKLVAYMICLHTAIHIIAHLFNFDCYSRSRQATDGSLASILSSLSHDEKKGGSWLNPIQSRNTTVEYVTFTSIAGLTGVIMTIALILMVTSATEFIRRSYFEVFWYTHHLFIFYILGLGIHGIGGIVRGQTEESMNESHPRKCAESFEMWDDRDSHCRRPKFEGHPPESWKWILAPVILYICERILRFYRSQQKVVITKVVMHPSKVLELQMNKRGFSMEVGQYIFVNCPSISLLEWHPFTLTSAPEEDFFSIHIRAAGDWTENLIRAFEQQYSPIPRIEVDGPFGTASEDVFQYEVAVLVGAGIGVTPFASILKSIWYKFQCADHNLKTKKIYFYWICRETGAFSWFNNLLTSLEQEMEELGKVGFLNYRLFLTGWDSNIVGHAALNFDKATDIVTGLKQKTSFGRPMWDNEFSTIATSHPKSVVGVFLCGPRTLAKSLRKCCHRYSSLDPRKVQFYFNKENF
The depositor's hits bear a star; / = no result shown. Unless noted, no stated cut-off is given here; in the data, active means inhibition above about 75%; inactive means the rest.

SMILES	PME-1 Maybr inh	luminol inh ctr	NOTCH agonist	Nox1 inh
O=C(NNc1nc(-c2cccc([N+](=O)[O-])c2)cs1)c1ccccc1Cl	3.8	0.9	-0.1	75.2*
COc1ccc(CNC(=S)NCCCO)cc1	3.7	98.2*	-0.5	-51.2
CC(C)=N/N=C1/N=C(c2ccc(Cl)cc2)CS1	1.9	7.5	0.0	-113.3
O=C(NNC(=O)c1sccc1OCc1ncc(C(F)(F)F)cc1Cl)c1ccccc1	2.6	0.7	-0.3	-39.3
COc1ccccc1NC(=S)Nc1ccccn1	4.0	2.2	-0.5	-22.4
CC(C)[C@@H](NC(=O)OCc1ccccc1)C(=O)O	-6.2	2.4	0.3	-9.8
Cc1nnsc1-c1n[nH]c(=S)n1C1CC1	5.4	98.8*	-0.1	12.5
COc1ccc(C(=O)N/N=C/c2cc(Cl)cc(Cl)c2O)cc1	-1.1	-2.7	/	32.0
Cc1onc(-c2ccccc2Cl)c1C(=O)NNC(=O)CSc1ccccc1[N+](=O)[O-]	1.9	1.6	0.4	11.3
CCOC(=O)c1cnc(C(F)(F)F)nc1NNC(=O)c1ccno1	5.0	-1.7	-0.6	10.2
N#CCC(=O)NNC(=S)Nc1ccccc1	1.7	17.9	-0.4	89.5*
S=c1[nH]nc(Cc2ccsc2)n1Cc1ccccc1	3.0	92.6*	0.4	20.9
Cn1nc(-c2ccc(S(=O)(=O)Oc3cccc([N+](=O)[O-])c3)s2)cc1C(F)(F)F	6.1	-1.1	-1.1	7.9
CSc1ccc(/C=N/n2c(=O)oc3ccccc3c2=O)cc1	-16.9	7.5	/	-75.0
CC(=O)c1cc(C#N)c(=O)[nH]c1C	3.2	1.1	0.2	-28.2
O=C1c2ccccc2N(Cc2ccccc2)C(=O)C1(Cl)Cl	-1.0	2.4	-0.7	14.3
O=c1c(Nc2ccc(OC(F)(F)F)cc2)c(Nc2ccc(OC(F)(F)F)cc2)c1=O	30.2*	-4.3	-0.3	5.6
O=C(NNc1nc(-c2cccs2)ns1)c1cccc(C(F)(F)F)c1	7.1	56.9	0.7	104.4*
Nc1ccc(C(=O)O)c2c(C(=O)O)cccc12	48.6*	25.5	0.5	29.2
COc1cc([N+](=O)[O-])c(OC)cc1SCC(=O)NNC(=S)Nc1ccc(F)cc1	9.1	83.0*	-0.2	20.8
c1ccc2c(c1)-c1ccccc1C2c1ccncc1	-10.5	-7.0	2.3*	22.9
O=C1c2ccccc2C(=O)N1CCN1CCN(Cc2ccccc2)CC1	-1.6	-0.1	-0.6	-57.1
O=C(Oc1ccccc1N1CCCCC1)c1ccco1	-2.0	7.8	-5.5	82.8*
CCOC(=O)C(=CNNc1ccnc2cc(Cl)ccc12)C(=O)OCC	7.8	3.1	0.1	83.7*
C=CCn1c(SCC(=O)NNC(=S)NC)nnc1-c1ccccc1	6.8	88.7*	0.1	-10.8
SMILES	PME-1 Maybr inh	luminol inh ctr	NOTCH agonist	Nox1 inh
Cc1nc(Sc2ncn[nH]2)c2sc(=S)n(-c3ccccc3)c2n1	19.7	-2.3	-1.0	9.5
CC(=O)Oc1ccc(OC(C)=O)c2c1C(=O)c1ccccc1C2=O	84.9*	14.4	0.2	73.2
CCOC(=O)C1CCN(c2ccccc2CN2CCCc3cc(C)ccc32)CC1	2.9	-2.8	-0.3	20.2
FC(F)(F)c1nnc(Nc2cccnc2)s1	3.6	-0.9	4.5*	-81.6
COCCCNC(=S)NNC(=S)Nc1ccccc1	4.4	4.3	0.0	90.8*
C=CCn1c(SCC(=O)N2CCc3ccccc32)nnc1-c1ccc(Cl)cc1	-0.5	-0.9	-0.4	-29.8
COc1cc2ncnc(NNS(=O)(=O)c3cc(C)c(Cl)cc3C)c2cc1OC	31.9*	8.8	-0.7	100.8*
O=C(Cc1csc2ccccc12)Nc1ccc(F)cc1	57.9*	1.9	-0.2	-63.5
Cn1c(-c2cc(C(C)(C)C)nn2Cc2ccc(F)cc2)n[nH]c1=S	6.7	99.4*	0.6	4.7
CC(N=Cc1cc(Cl)ccc1O)c1ccc2c(c1)OCCO2 (stereo not given)	0.8	-5.7	1.2	10.3
O=C(CCc1ccc(O)cc1)NNc1c([N+](=O)[O-])cc(C(F)(F)F)cc1[N+](=O)[O-]	4.9	-4.1	0.2	28.4
COc1ccc(C(=O)NNc2c([N+](=O)[O-])cc(C(F)(F)F)cc2[N+](=O)[O-])cc1	4.5	3.6	0.8	89.4*
